Measurements as given in PubChem BioAssay (NCI).
This is part of a sample that, as a whole, favours compounds with a hit. Of some 79,000 tested, about 15% had one in any assay. Unmarked numbers belong to inactive results. Calls of active or inactive are those of the source. Cut-off read from the data, not from the text of the source: active = growth inhibition above about 70%; inactive = the rest. Residues, ends and D or L forms follow the SMILES beside them. *: point of attachment. Fmoc = O=C(OCC1c2ccccc2-c2ccccc21)*; Boc = CC(C)(C)OC(=O)*

assay: NCI Yeast Anticancer Drug Screen. Data for the rad14 strain (AID 159);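 note: 0% = growth of vehicle-treated control cultures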; details: S. cerevisiae rad14 strain growth inhibition; at 11.0 µM; active compounds read high
Procedure, shortened: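 A mutant yeast strain defective in DNA damage repair is treated with compound; inhibition of its growth is scored against untreated, vehicle-exposed cultures.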

SMILES	growth inhibition
OC(Cc1cccc2ccccc12)CN1CCC(c2ccccc2)CC1 (configuration not stated)	89% (active)
O=[N+]([O-])c1cc[n+]([O-])c(Cl)c1	19%
CCCNC(=O)OCc1c(COC(=O)NCCC)c(-c2ccc(Cl)c(Cl)c2)n2c1CCC2	0%
CC1(C)CC(=O)C(C(=O)Nc2cccs2)=C(O)C1	10%
O=C(NO)c1coc2ccccc2c1=O	-1%
COc1ccc(C(C)c2cc3c(cc2OCC(C)=O)OCO3)cc1 (configuration not stated)	-3%
CCS(=O)(=O)Nc1ccc(Nc2c3ccccc3nc3ccccc23)c(OC)c1	-26%
O=S(=O)(c1ccccc1)N1CN2CN(C1)CN(S(=O)(=O)c1ccccc1)C2	-30%
CC1=NN(C(=O)c2ccccc2O)C(=O)/C1=C/c1ccco1	69%
O=C1C=C(Br)C(=O)c2ccccc21	98% (active)
C[N+](C)([O-])CCCNc1c2ccccc2nc2cccc([N+](=O)[O-])c12	94% (active)
Cc1cccc2c(NCCCN(C)C)c3c([N+](=O)[O-])ccc(C)c3nc12	99% (active)
OC1(c2ccccc2)C2CC=CC2C1(c1ccccc1)c1ccccc1 (configuration not stated)	6%
C[n+]1c(-c2ccc(/C=N/NC(=O)c3ccc(C(=O)N/N=C/c4ccc(-c5cn6ccccc6[n+]5C)cc4)cc3)cc2)cn2ccccc21	15%
CCN(CC)CCC(=O)Nc1ccc2sc3ccccc3c(=O)c2n1	25%
O=[N+]([O-])c1ccc2nc(=S)[nH]n2c1	6%
O=C(c1ccccc1)[C@H]1Nc2ccc(Cl)cc2[C@H]2OCCC[C@@H]12	-41%
COc1cc([N+](=O)[O-])c2ncccc2c1Br	67%
CC(C)(C)OC(=O)NCCCCC(NC(=O)C(Cc1c[nH]c2ccccc12)NC(=O)OCC1c2ccccc2-c2ccccc21)C(=O)O (configuration not stated) (Fmoc-Trp-Lys(Boc)-OH; configuration not given here)	1%

same assay, conditions: S. cerevisiae rad14 strain growth inhibition; at 33.0 µM; active compounds read high

SMILES	growth inhibition
CC(C)C(=O)CC(Sc1ccc(N)cc1)c1ccccc1 (configuration not stated)	25%
CC(C)OP(=O)(OC(C)C)/C(Cl)=N/Nc1ccc([N+](=O)[O-])cc1	34%
O=[N+]([O-])c1cc(Cl)ccc1S(=O)(=O)c1ccc(Cl)cc1[N+](=O)[O-]	88% (active)
CCCCCCNCCCNc1c2cc(OC)ccc2nc2cccc([N+](=O)[O-])c12	99% (active)
N#CCC(=O)N/N=C(\c1ccccc1)C(c1ccccc1)C1(O)C(=O)Nc2c(Cl)ccc(Cl)c21 (configuration not stated)	27%
CN(C)CCNCCCNc1c2ccccc2nc2cccc([N+](=O)[O-])c12	97% (active)
CCC[CH2][Ge]([CH2]CCC)([CH2]CCC)[O]C(=O)C(O)c1ccccc1 (configuration not stated)	68%
COc1ccc(-c2cc(-c3cc(C)cc(Cl)c3O)nc3[nH]c(=S)[nH]c(=S)c23)cc1	17%
O=[N+]([O-])c1ccc(/C=C\c2ccc3c(c2)OCO3)c([N+](=O)[O-])c1	24%
O=C1c2ccccc2N2OC3(N4CCCC4)CCCCC3C12c1ccccc1 (configuration not stated)	-17%
CC(C)OC(=O)NNc1cc(Cl)ccc1Cl	48%
CC1(C)OC(=O)C(=Cc2ccc([N+](=O)[O-])s2)C(=O)O1	9%
CCN(CC)CCCNc1ccc([N+](=O)[O-])c2nc3ccc(OC)cc3c(NCCCN(CC)CC)c12	0%
COc1cccc(/C=C2\S/C(=N/Nc3nc(-c4ccc([N+](=O)[O-])cc4)cs3)NC2=O)c1O	20%
OC(Cc1cccc2ccccc12)CN1CCC(c2ccccc2)CC1 (configuration not stated)	97% (active)
O=[N+]([O-])c1cc[n+]([O-])c(Cl)c1	97% (active)
CCCNC(=O)OCc1c(COC(=O)NCCC)c(-c2ccc(Cl)c(Cl)c2)n2c1CCC2	54%
CC1(C)CC(=O)C(C(=O)Nc2cccs2)=C(O)C1	92% (active)
O=C(NO)c1coc2ccccc2c1=O	-2%
COc1ccc(C(C)c2cc3c(cc2OCC(C)=O)OCO3)cc1 (configuration not stated)	1%
CCS(=O)(=O)Nc1ccc(Nc2c3ccccc3nc3ccccc23)c(OC)c1	5%
O=S(=O)(c1ccccc1)N1CN2CN(C1)CN(S(=O)(=O)c1ccccc1)C2	-24%
CC1=NN(C(=O)c2ccccc2O)C(=O)/C1=C/c1ccco1	89% (active)
